# In PubChem BioAssay AID1850 (Southern Research Specialized Biocontainment Screening …, 2009):
# In all, about 310,000 compounds went through this assay and about 1,000 (0.32%) were called active. The list is a sample of the results. Results with a measured potency or affinity are listed apart. Values without a mark were called inactive. The rule behind the calls is not given here.
# Experiment: Inhibition of PhoP regulon, Salmonella typhi GFP reporter cells, confirmation, 4 h (AID 1850);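 note: 0% = induced wells with vehicle and 100% = uninduced wells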
# Conditions: Salmonella Typhi PhoP-promoter GFP reporter, fluorescence, at 50 µM, hits give high values
row,Structure (SMILES),inhibition
1,CC(C)CN1C2CCCC1CC(NC(=O)c1ccc([N+](=O)[O-])cc1)C2 (stereo unspecified),3.6%
2,N/C(=N\NS(=O)(=O)c1ccccc1C(F)(F)F)c1ccccn1,2.11%
3,COc1cccc(C(=O)Nc2c3c(nc4c2CCC4)CCCC3)c1,-0.613%
4,CC(C)(C)C1CCC(C(=O)OCC(=O)N2CCN(C(=O)c3ccco3)CC2)CC1 (stereo unspecified),-8.5%
5,O=c1c(C=NCc2cccnc2)c(C(F)(F)F)[nH]n1-c1nc2ccccc2s1,2.08%
6,COC(=O)C1=C(C)Nc2c(c(=O)n(C)c(=O)n2C)C1c1ccc(Cl)cc1 (stereo unspecified),0.17%
7,CC(=O)c1sc(-c2ccccn2)nc1C,3.14%
8,N=c1ccn2c(n1)O[C@H]1[C@@H](CO)[C@H](O)O[C@H]12,2.95%
9,CCOC(=O)c1cn(-c2ccc(F)c(F)c2)c2c(F)c(F)c(F)c(F)c2c1=O,-9.71%
10,COC(=O)c1cc(NC(=S)NCc2ccc(Cl)cc2)cc(C(=O)OC)c1,-2.32%
11,COC(=O)c1ccc(C)c(NC(=S)NCc2ccc(Cl)cc2)c1,-7.26%
12,O=C(Nc1ccccc1)O/N=C(\c1ccccc1)c1ccccn1,-16.2%
13,Cc1cccc[n+]1CC(=O)Nc1ccc([N+](=O)[O-])cc1,1.95%
14,Cc1ccc[n+](CC(=O)Nc2ccc([N+](=O)[O-])cc2)c1,6.66%
15,N#Cc1ccccc1NC(=O)CSc1nnc(-c2ccccc2)n1-c1ccccc1,0.92%
16,COc1ccc2c(c1OC)C(=O)N(c1ccccc1)C2=O,9.99%
17,COc1ccc2c(c1OC)C(=O)N(c1ccc(O)cc1)C2=O,-3.53%
18,CCN(C(=S)NCc1ccccc1)c1ccccc1,-2.51%
19,Cc1c(NC(=O)C(=O)/C=C(\O)c2ccc(Cl)cc2)c(=O)n(-c2ccccc2)n1C,-8.97%
20,Cc1cc(C)nc(N/N=C/c2ccccc2)n1,-1.28%
21,O=C(N/N=C/c1ccncc1)c1cccs1,-16.1%
22,O=C(N/N=C/c1ccccn1)c1ccco1,8.62%
23,O=C(N/N=C/c1ccc(Br)s1)c1cccs1,5.12%
24,Cc1ccc(/C=N/NC(=O)c2cccs2)s1,-3.78%

row,Structure (SMILES),inhibition
1,O=C(N/N=C/c1ccccn1)c1ccncc1,10.1%
2,O=C(N/N=C/c1ccccn1)c1ccc(Br)cc1,8.46%
3,CC(C)NC(=O)NC(=O)COC(=O)CCOc1ccccc1,1.53%
4,O=C(CC1(CC2=NS(=O)(=O)c3ccccc3N2)CCCC1)NCCc1ccccc1,-20.4%
5,O=C(NCC1CC1)c1cc(-c2ccccc2)nn1CC1CC(c2cccc([N+](=O)[O-])c2)=NO1 (stereo unspecified),4.4%
6,Cc1ccc(Cl)cc1N1CCN(S(=O)(=O)c2c(C)[nH]c(=O)[nH]c2=O)CC1,8.84%
7,CCn1cc(C(=O)O)c(=O)c2cc(F)c(N3CCN(C(=S)NC(=O)c4c(OC)cccc4OC)CC3)cc21,3.3%
8,C=CCNC(=S)N1CCN(c2cc3c(cc2F)c(=O)c(C(=O)O)cn3CC)CC1,-3.14%
9,Cn1nnnc1SCC(=O)NCCCc1ccccc1,0.19%
10,Cc1cccc(NC(=O)COC(=O)Cc2c[nH]c3ccccc23)c1C,-3.69%
11,O=C(NC(=S)NCc1cccnc1)c1cc(Br)ccc1Cl,-7.31%
12,O=C(COc1ncnc2ccccc12)NCC1CCCO1 (stereo unspecified),7.4%
13,Cc1cc(S(=O)(=O)Nc2cccc([N+](=O)[O-])c2)c(C)s1,-6.89%
14,O=C(NNS(=O)(=O)c1ccccc1[N+](=O)[O-])c1cccc([N+](=O)[O-])c1,-5.01%
15,Cc1occc1C(=O)NC(C)C12CC3CC(CC(C3)C1)C2 (stereo unspecified),2.3%
16,CCC1(CC)Cc2ccccc2C(CC(=O)N2CCOCC2)=N1,-0.09%
17,COc1ccc(/C=C/C(=O)c2cc(Cl)cc(Cl)c2O)c(OC)c1,1.28%
18,O=c1[nH][nH]c(-c2ccccc2O)c1C(C[N+](=O)[O-])c1ccccc1 (stereo unspecified),10.2%
19,Cc1ccc(C(C[N+](=O)[O-])c2c(-c3ccccc3O)[nH][nH]c2=O)cc1 (stereo unspecified),3.54%
20,Cc1ccc2c(C)c(C(=O)Nc3cccnc3)oc2c1,-1.18%
21,CCN(CC)S(=O)(=O)c1ccc(/C=C/C(=O)Nc2ccc(Br)cc2F)cc1,-3.09%
22,COc1cc(Nc2c3c(nc4ccccc24)CCC3)cc(OC)c1OC,-13.8%
23,Cc1ccc2nc3c(c(Nc4ccccc4)c2c1)CCC3,1.9%
24,COc1ccc(Nc2c3c(nc4ccc(C)cc24)CCC3)cc1,26.7%

row,Structure (SMILES),inhibition
1,N#Cc1cccc(Nc2c3c(nc4ccccc24)CCC3)c1,-6.96%
2,c1ccc2c(Nc3ccc4c(c3)OCCO4)c3c(nc2c1)CCCC3,-7.16%
3,c1ccc(Nc2c3c(nc4ccccc24)CCC3)cc1,-12.1%
4,CC(=O)c1ccc(Nc2c3c(nc4ccccc24)CCCC3)cc1,-0.46%
5,c1ccc2c(Nc3ccc4c(c3)OCCO4)c3c(nc2c1)CCC3,19.5%
6,O=C(O)C1C2CCC(C2)C1C(=O)N1CCCC1 (stereo unspecified),6.43%
7,COc1ccc(S(=O)(=O)N(C)CC(=O)NCCC2=CCCCC2)cc1OC,9.61%
8,C/C(CC(=O)Nc1ccccc1C(F)(F)F)=N\NC(=O)c1cnccn1,-1.08%
9,CCCn1c(O)c(N=NC(=O)CNC(=O)Cc2ccc(OC)cc2)c2ccccc21,-19.2%
10,CCCN(CCC)S(=O)(=O)c1cccc(C(=O)N=c2sccn2C)c1,-5.43%
11,Cc1cccc(NC(=O)c2cc([N+](=O)[O-])ccc2Cl)c1O,-4.69%
12,CCOc1cc(C(=O)Nc2ccc3c(c2)OCO3)ccc1OCCOc1ccccc1Cl,-0.32%
13,Cc1ccc2nc3c(c(Nc4cccc(O)c4)c2c1)CCC3,7.27%
14,CC(=O)c1cccc(Nc2c3c(nc4ccccc24)CCC3)c1,12.8%
15,O=C(Cc1ccsc1)Nc1cc(F)ccc1F,3.38%
16,O=C(COc1ccc(S(=O)(=O)N2CCCCC2)cc1Cl)N1CCOCC1,-6.77%
17,COc1ccc(Cl)cc1NC(=O)C1CC(=O)N(C2CCCCC2)C1 (stereo unspecified),-8.7%
18,O=C(COC(=O)c1ccc(Br)o1)NCCNC(=O)COC(=O)c1ccc(Br)o1,-1.54%
19,Cc1cc(C(=O)N2CCC(Cc3ccccc3)CC2)c(C)o1,-3.49%
20,CCOc1ccc(NC2=NCCCS2)cc1,-2.96%
21,CCc1ccc(NC2=NCCCS2)cc1,39.5%
22,CCCCC(CC)COC(=O)c1ccccc1C(=O)OCC(CC)CCCC (stereo unspecified),-4.54%
23,COC(=O)[C@@H](N)CCCN=C(N)N[N+](=O)[O-],-16.2%
24,CCOc1ccc(OCCSc2nc(N)cc(=O)[nH]2)cc1,12.9%

row,Structure (SMILES),inhibition
1,C=CCNC(=O)c1cc2cccc(OC)c2oc1=O,-9.75%
2,COCC(=O)NNS(=O)(=O)c1ccccc1[N+](=O)[O-],0.41%
3,Cc1c(-n2cc(C(=O)O)c(=O)c3cc(F)c(N4CCCC(O)C4)c(F)c32)c(=O)n(-c2ccccc2)n1C (stereo unspecified),2.49%
4,CC1CCN(c2c(NCC3CCC(C(=O)NCc4ccccc4)CC3)c(=O)c2=O)CC1 (stereo unspecified),-9.12%
5,COc1ccc(-c2noc(N3CCCC(C(=O)Nc4ccccc4F)C3)n2)cc1 (stereo unspecified),4.79%
6,S=C(NC1CC2CCC1C2)N1CCN(c2cccc(Cl)c2)CC1 (stereo unspecified),15.8%
7,O=S(=O)(c1ccc(F)c(F)c1F)N1CCN(C(=S)NC2CC3CCC2C3)CC1 (stereo unspecified),3.26%
8,CC1CCCN(C(=S)NCc2ccccc2)C1 (stereo unspecified),-5.12%
9,Cc1ccccc1N1C(=O)c2sc3nc4c(c(=O)n3c2C1=O)CCC4,0.93%
10,O=C(OCCN=C1NS(=O)(=O)c2ccccc21)c1ccco1,5.3%
11,O=C(c1cccc(S(=O)(=O)N2CCCC2)c1)N1CCN(c2ccccc2F)CC1,-7.17%
12,O=C(CSc1nc2[nH]ncc2c(=O)n1-c1ccc(Cl)c(Cl)c1)NCc1ccccc1Cl,-3.93%
13,C/C(=N\NC(=O)c1cccnc1)c1ccccc1,-2.72%
14,CC(=O)Nc1ccc(S(=O)(=O)NCC2CCC(C(=O)NCCCN3CCCC3=O)CC2)cc1 (stereo unspecified),-3.51%
15,COc1ccc(S(=O)(=O)N2CCc3ccccc32)cc1C(=O)O,0.91%
16,O=C(NCc1cccnc1)c1cc(Sc2ccc(F)cc2F)nc2ccccc12,-9.05%
17,COc1ccc(CC(=O)NNC(=S)NC(=O)c2cccnc2)cc1,9.02%
18,Cc1n[nH]c(C)c1CCNC(=O)C1CCC(=O)N(CCc2cccc(F)c2)C1 (stereo unspecified),-2.89%
19,COC(=O)C(C)NC(=S)N1CC2C[C@@H](C1)Cn1c2cccc1=O (stereo partly specified),3.1%
20,COC(=O)CC1C(=O)NCCN1C(=S)Nc1ccc(F)cc1 (stereo unspecified),4.44%
21,CCn1cc(C(=O)O)c(=O)c2cnc(N3CCN(C(=S)Nc4ccc(F)cc4)CC3)nc21,-5.98%
22,COC(=O)C1=C(N)Oc2cc(N(C)C)ccc2C1c1ccccc1OC (stereo unspecified),-7.55%
23,Cc1ccc(CNC(=O)CSCc2ccccc2F)cc1,3.95%
24,Cc1ccccc1N1CC(C(=O)NC2CCCC2)CC1=O (stereo unspecified),-18.4%
